# High-throughput results from PubChem.
# Sampled rows, rich in hits. Any-hit rate of the full collection: about 19%.
# DT40 TDP1 CPT: DT40-hTDP1 cell growth loss with CPT. 420,000 compounds, 12% hits. chicken DT40 Tdp1-/-;hTDP1 cells + 20 nM CPT, ATP luminescence, 48 h. Potency, µM (top dose mostly 46.2 µM), for the others: at the highest dose activity change, negative = growth inhibition, hits mostly inhibitors. AID 686979; also: potency is read from the fitted curve at half-maximal effect; % is scaled to controls: 0 for no effect and ±100 for the full control effect; nearly all actives have a fitted effect of over 55% in size
#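 Cell growth measured by CellTiter-Glo luminescence after a minimum 48 h, 37 C compound exposure with 20 nM CPT in Tdp1-knockout DT40 cells stably expressing hTDP1, seeded 400/well; qHTS titration format.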
# TDP1 block: blocks human tyrosyl-DNA phosphodiesterase 1; 350,000 compounds, 0.28% hits; Potency, µM (series often up to 130 µM), without a hit: at the top dose activity change, negative = inhibition, actives largely listed as inhibitors; AID 485290; recombinant TDP1, AlphaScreen DNA substrate cleavage; also: potency is read from the fitted curve at half-maximal effect; % is scaled to controls: 0 for no effect and ±100 for the full control effect; nearly all actives have a fitted effect of over 40% in size
# Target sequence (Q9NUW8 whole entry, looked up): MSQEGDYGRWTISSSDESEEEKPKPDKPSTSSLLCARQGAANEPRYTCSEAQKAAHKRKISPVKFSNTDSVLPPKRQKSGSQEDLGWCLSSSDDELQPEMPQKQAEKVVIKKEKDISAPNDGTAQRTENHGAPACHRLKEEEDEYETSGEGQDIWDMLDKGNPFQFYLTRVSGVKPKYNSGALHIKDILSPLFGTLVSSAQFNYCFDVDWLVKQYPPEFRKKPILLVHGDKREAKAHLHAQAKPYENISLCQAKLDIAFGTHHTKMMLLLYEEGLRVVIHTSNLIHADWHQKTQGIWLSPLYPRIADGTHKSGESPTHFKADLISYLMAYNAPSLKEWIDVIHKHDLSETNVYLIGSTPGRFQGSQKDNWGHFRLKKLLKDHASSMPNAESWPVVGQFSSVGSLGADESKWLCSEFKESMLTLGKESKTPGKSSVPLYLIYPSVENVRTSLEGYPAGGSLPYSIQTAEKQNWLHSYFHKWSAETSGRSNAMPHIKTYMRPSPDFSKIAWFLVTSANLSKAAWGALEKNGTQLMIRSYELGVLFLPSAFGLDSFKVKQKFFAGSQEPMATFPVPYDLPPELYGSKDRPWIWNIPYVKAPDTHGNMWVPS
#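 Tdp1 1 nM final; 15 min RT w/ cpd; substrate 15 nM, 5 min; beads 10 ug/ml, 10 min; AlphaScreen read. Neg ctrl: no enzyme.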
# TGFb inhibitor: TGF-b pathway inhibition. HepG2 CAGA-GFP TGF-b/SMAD3 reporter, GFP fluorescence, 18 h; TGF-beta stimulated, 500 pg/mL final. Potency, µM (highest dose often 46.1 µM), for inactives: at the highest dose activity, negative = inhibition, usual class: inhibitors. 410,000 compounds, 1.2% hits; also: potency is read from the fitted curve at half-maximal effect; % is scaled to controls: 0 for no effect and ±100 for the full control effect; nearly all actives have a fitted effect of over 65% in size
#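 TGF-beta reporter screen: HEPG2 CAGA-GFP, 1% FBS, 500 pg/mL TGF-beta final, 18 h; per-cell GFP summed per well; curves fitted and categorized by class.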
# HepG2 viability: HepG2 cytotoxicity, counter-screen for TGF-b inhibitors | 410,000 compounds, 0.76% hits | Potency, µM (titrated, usually from 46.1 µM), without a hit: at the top dose activity change, negative = cytotoxicity, actives largely listed as cytotoxic | HepG2 CAGA-GFP viability, ATP luminescence, 18 h | AID 588856; also: potency is read from the fitted curve at half-maximal effect
#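 CellTiter-Glo luminescence gave cytotoxicity after 18 hours at 37 degrees C. The cells were HepG2 CAGA-GFP in 1% FBS DMEM, stimulated with 500 pg/mL TGF-beta after compound addition. %Activity was normalised to no-cell wells (complete cell-killing) and DMSO (no toxicity), and curves were fitted and classified.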
# DT40 TDP1 no CPT: qHTS for Inhibitors of human tyrosyl-DNA phosphodiesterase 1 (TDP1): qHTS in cells in absence of CPT | DT40 Tdp1-/- hTDP1 cells, no CPT, ATP luminescence, 48 h | Potency, µM (highest dose often 46.2 µM), for inactives: at the highest dose activity change, negative = growth inhibition, actives largely listed as inhibitors | 420,000 compounds, 15% hits | AID 686978, 2013; also: potency is read from the fitted curve at half-maximal effect; % is scaled to controls: 0 for no effect and ±100 for the full control effect; nearly all actives have a fitted effect of over 55% in size
#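 No-CPT arm: Tdp1-/-;hTDP1 DT40 cells (400/well) plus compounds, incubated ≥48 hr at 37 °C. Readout CellTiter-Glo luminescence.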
# IL-1B inflam inh: inhibitors of inflammasome signaling (IL-1 beta secretion); activity change, % at 57.5 µM; THP-1 LPS/ATP IL-1B secretion, AlphaLISA, 16 h; active compounds read low; AID 743279; 360,000 compounds, 4.7% hits; in the data active = activity change below about -50%; inconclusive = mostly about -30% to -49%; also: % is scaled to controls: 0 for no effect and ±100 for the full control effect
#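 Secreted IL-1B measured by AlphaLISA bead assay after 16 h compound exposure of THP-1 cells; compounds (final up to 57.5 uM) added 1 h before LPS (250 ng/mL) and ATP (1.25 mM) stimulation; lower signal means less secretion.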
# Starred values were filed as active, the others as inactive; ? = inconclusive; . = no result shown; ! = not active in a repeat; [ ] = dose if it differs, or a comment. Unless noted, calls follow the shape of the dose curve; as a rule, active = well fitted curve in the direction sought with a large enough effect; inconclusive = small, poorly fitted or top-dose-only effect, or another doubt; inactive = no such curve, though single readings can be large; an effect the other way counts as inactive or inconclusive.
SMILES,DT40 TDP1 CPT,TDP1 block,TGFb inhibitor,HepG2 viability,DT40 TDP1 no CPT,IL-1B inflam inh
O=C1N[C@@H](Cc2c[nH]c3ccccc23)COC(=O)[C@@H](Cc2ccc(F)cc2)C/C=C\C[C@H]1CC(=O)N(CCO)Cc1ccccc1,?,4.8%,?,-17.3%,20.6µM*,?
COc1ccc(CCNC(=O)c2cc3c(=O)[nH]c4ccc(C)cc4c3s2)cc1OC,13µM*,-1.3%,-25.8%,-23.2%,11.6µM*,.
CCN(C(=O)c1cc(S(=O)(=O)N2CCc3ccccc32)cn1C)c1cccc(C)c1,?,3.9%,?,-23.3%,13µM*,.
O=C(c1ccc[nH]1)N1O[C@@H]2C=C[C@H]1C2,1.7%,.,4.3%,-6.8%,-10.8%,14.3
CCOC(=O)C1CCCN(S(=O)(=O)c2ccc(F)c(C(=O)Nc3ccc(F)c(F)c3)c2)C1 (centres undefined),23.1µM*!,2.6%,2.0%,-22.1%,16.4µM*,-66.2*
Cc1cccc(N/C=C(\[N+](=O)[O-])S(=O)(=O)c2ccccc2)c1C,5.4%,8.8%,5.6%,3.6%,-5.8%,18.9
CCc1ccc(C(=O)c2cn(CC(=O)Nc3ccc(F)cc3)c3cc4c(cc3c2=O)OCO4)cc1,?,-3.8%,-10.8%,1.1%,-26.5%,.
CC1CC(C)(C)CC2(C1)NC(=O)N(CC(=O)Nc1ccc(N3CCCCC3)cc1)C2=O (centres undefined),?,7.8%,-3.2%,-15.0%,?,-10.7
O=c1c2ccccc2nc(SCc2cn3ccsc3n2)n1-c1ccccc1,-19.9%,5.5%,-0.3%,-12.3%,-23.1%,-5.8
CCOc1ccc(CCNC(=O)c2ccc3c(c2)c(C)c(C)n3Cc2ccccc2)cc1OCC,16.4µM*,2.6%,?,-31.2%,13µM*,.
COc1cc(/C=C(\C#N)c2nc3ccc(C)cc3[nH]2)cc([N+](=O)[O-])c1O,?,9.4%,?,-2.6%,20.6µM*,47.9
CCN(c1ccccc1)S(=O)(=O)c1ccc(C(=O)NCC(=O)Nc2ccc(F)c(F)c2F)cc1,14.6µM*,-0.3%,?,-5.4%,14.6µM*,-27.8
CCOC(=O)c1cc2c(ccn2-c2ccc(F)cc2)n1CC(=O)N(CC)CC,?,-2.4%,0.5%,-40.4%,23.1µM*,?
Cc1ccc(Sc2ccc(NC(=O)CCl)cc2)cc1C,23.1µM*,5.5%,?,-106.9%,?,-79.4*
Brc1ccc(C2=CC(c3cccs3)n3ncnc3N2)cc1 (centres undefined),?,6.2%,20.0%,-50.2%,7.31µM*,-18.9
CCOC(=O)N1c2ccccc2Sc2ccccc21,-11.0%,4.9%,?,-2.4%,?,8.4
CC(C)C[C@@H](CN1CCC[C@@H]1CN1C(=O)C(=O)NC[C@@H]1Cc1ccccc1)N1C[C@H](Cc2ccccc2)N(CC2CCCCCC2)C(=O)C1=O,?,.,?,2.3%,?,-24.3
O=C(NCc1nc2ccccc2[nH]1)c1c(F)c(F)c(F)c(F)c1F,-1.7%,2.5%,24.0%,2.0%,17.7%,-78.3*
C[C@H]1COC(=O)[C@@H](Cc2ccc(F)cc2)C/C=C\C[C@H](CC(=O)N(CCO)Cc2ccccc2)C(=O)N1,20.6µM*,0.5%,-16.4%,-5.1%,23.1µM*,24.3
Cc1ccc(C(=O)NNC(=O)c2cc(C)nc3ccccc23)cc1,2.9%,0.8%,-5.9%,-4.1%,-4.1%,-6.7
COc1cccc(NC(=O)/C(C#N)=C/c2c(C)n(Cc3ccc(Cl)cc3)c3ccccc23)c1,-22.9%,3.8%[2.28 µM],?,-0.7%,?,.
CC(Oc1ccccc1)C(=O)Nc1cc(Cl)ccc1-n1cncn1 (centres undefined),?,0.0%[0.505 µM],-16.0%,-4.9%,-12.6%,5.6
CC(C)C[C@@H](CC(=O)N[C@H](CC(=O)N[C@@H]1CCNC[C@H]1C(=O)N[C@H](CC(=O)N[C@@H](CCC(=O)O)CC(=O)O)Cc1c[nH]c2ccccc12)C(C)C)NC(=O)[C@@H]1CNCC[C@H]1N,.,2.5%,.,.,.,.
O=C(CSc1c2c(nc3ccc(Cl)cc13)CCCC2)N1CCN(c2cccc(Cl)c2)CC1,16.4µM*,-2.3%,-54.5%,-50.2%,?,.
CCOC(=O)c1cc2c(=O)n3ccccc3nc2n(CC2CCCO2)c1=NC(C)=O (centres undefined),-4.4%,7.9%,-2.6%,-16.8%,-24.3%,-13.4
SMILES,DT40 TDP1 CPT,TDP1 block,TGFb inhibitor,HepG2 viability,DT40 TDP1 no CPT,IL-1B inflam inh
CC#CCN1C=C(C(=O)OCC)C(C)N(Cc2ccc(Br)cc2)S1(=O)=O (centres undefined),18.4µM*,-8.8%[56.1 µM],?,-20.5%,23.1µM*,-13.3
O=C(CN1C(=O)NC2(CCCC2)C1=O)OCCOc1cccc(Br)c1,?,-5.5%,-8.8%,-4.9%,?,-60.1*
CCOC(=O)c1c(C)[nH]c(N=Nc2cccc(OC)c2)c1C,-5.0%,7.7%,3.5%,-22.4%,?,-67.1*
COc1cccc2cc(C(=O)CC3(O)C(=O)N(Cc4ccccc4)c4ccccc43)c(=O)oc12 (centres undefined),13µM*,-1.9%,8.3%,-26.9%,6.51µM*,3.6
CC1CCc2c(sc(NC(=O)CN3CCN(C(=O)c4ccco4)CC3)c2C#N)C1 (centres undefined),18.4µM*,0.0%,-15.8%,-28.3%,25.9µM*,-7.7
CCCCN(C)C(=O)C1CCCN(c2ncnc3onc(C)c23)C1 (centres undefined),5.17µM*,3.2%,-26.8%,-13.1%,1.84µM*,.
O=S(=O)(Nc1cc(S(=O)(=O)N2CCOCC2)ccc1NCC1CCCO1)c1ccccc1 (centres undefined),1.4%,2.5%,6.3%,3.3%,3.6%,-5.4
Cc1ccc(C)c(NC(=O)CSc2c(C)cnc3c2c(=O)n(C)c(=O)n3C)c1,4.4%,-5.2%,13.8%,8.9%,7.4%,.
O=C(C[n+]1ccccc1Cl)c1ccc2ccccc2c1,?,.,-2.8%,-0.1%,?,.
CC(C)(C)C(=O)O/N=C(\N)c1ccc(Oc2cc(Cl)cc(Cl)c2)c([N+](=O)[O-])c1,?,6.5%,0.6%,-2.7%,?,-60.7*
COc1ccccc1CN1CCNC(=O)C1CC(=O)NCCOc1cccnc1 (centres undefined),-25.2%,-1.2%,9.4%,-1.4%,-0.8%,33.4
CCCCNc1nc(C)nc2c1nc(-c1ccccc1)n2CCCN1CCCCC1C (centres undefined),.,1.5%,.,.,.,.
CCOC(=O)c1[nH]c(C)c(CCC(=O)NCc2ccc(N(C)C)cc2)c1C,-26.3%,5.4%,2.1%,10.2%,-25.8%,.
O=C(c1n[nH]c2ccccc12)N1CCN(c2ccc(F)cc2)CC1,-27.7%,5.9%,-3.8%,35.3%,-25.8%,-8.4
Cc1cccc2sc(NNC(=O)c3cc(=O)c4ccccc4o3)nc12,?,.,?,-53.2%,?,23.8
COc1ccc(/C=N/N2CCOCC2)cc1O,12.3%,-5.3%,-4.3%,3.0%,-0.5%,6.9
O=C(Nc1cccc(F)c1)N1CC2(CCN(C(=O)c3cccc(F)c3)CC2)C1,-5.3%,.,.,.,-23.9%,.
CCOC(=O)[C@H]1[C@H]2COc3ccc(Cl)cc3[C@@H]2N2C(=O)CNC(=O)[C@@]12C,0.6%,-0.2%,-0.2%,-9.3%,46.4%,11.2
